Compound activity: PubChem, National Center for Advancing Translational Sciences (NCATS)
SARS PLpro yeast: qHTS of Yeast-based Assay for SARS-CoV PLP. 0.19% of 330,000 active. S. cerevisiae expressing SARS-CoV PLpro, growth rescue. Potency, µM (titrated, usually from 32.9 µM), without a hit: at the top dose activity, positive = growth rescue, most hits filed as activators. AID 485353, 2010; calls by dose curve; also: potency is read from the fitted curve at half-maximal effect; 0% is about no effect; nearly all actives have a fitted effect of over 55% in size
Pf growth 96h: Primary qHTS for delayed death inhibitors of the malarial parasite plastid, 96 hour incubation; P. falciparum luciferase reporter growth, 96 h; Potency, µM (doses to about 28.7 µM), inactives show at the highest dose activity change, negative = inhibition, usual class: inhibitors; 6.9% of 320,000 active; AID 504834, 2011; also: potency is read from the fitted curve at half-maximal effect; % is scaled to controls: 0 for no effect and ±100 for the full control effect
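Erythrocytes infected with luciferase-expressing P. falciparum were dispensed at 2% hematocrit and 0.05% parasitemia (final), then incubated with compounds 96 hours at 37 C in 5% CO2. Luminescence after detection reagent addition reported growth.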
Sm TGR inh: qHTS Assay for the Inhibitors of Schistosoma Mansoni Peroxiredoxins. 3% of 360,000 active. Schistosoma mansoni thioredoxin glutathione reductase (TGR), Q962Y6. Potency, µM (top dose mostly 114 µM), for the others: top-dose activity change, negative = inhibition, hits mostly inhibitors. purified TGR, DTNB reduction, TNB absorbance 405 nm; also: potency is read from the fitted curve at half-maximal effect; % is scaled to controls: 0 for no effect and ±100 for the full control effect; nearly all actives have a fitted effect of over 60% in size
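Kinetic colorimetric format: TGR-catalysed, NADPH-driven DTNB reduction monitored via TNB absorbance. Enzyme dispensed at 20 nM; compound exposure 15 min at room temperature before reaction start.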
Pf growth 48h: Primary qHTS for delayed death inhibitors of the malarial parasite plastid, 48 hour incubation | P. falciparum luciferase growth in erythrocytes, 48 h | Potency, µM (series often up to 28.7 µM), inactives show top-dose activity change, negative = inhibition, hits mostly inhibitors | 5.9% of 310,000 active; also: potency is read from the fitted curve at half-maximal effect; % is scaled to controls: 0 for no effect and ±100 for the full control effect
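Growth was read as firefly luciferase luminescence after a 48 h, 37 C, 5% CO2 exposure of compounds to reporter-bearing P. falciparum cultures (0.1% parasitemia, 2% hematocrit final) in Albumax-supplemented RPMI 1640.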
HCMV inh: qHTS Assay for inhibitors of the human cytomegalovirus (HCMV). HFF cells, HCMV-luciferase reporter, 72 h; stronger effect = lower value. 4.5% of 410,000 active. AID 1259415, 2018. activity change, negative = inhibition, % at 57.5 µM; in the data active = activity change below about -60%; inconclusive = no clear call, values can overlap the other calls; inactive = above about -39%; also: % is scaled to controls: 0 for no effect and ±100 for the full control effect
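HFF cells seeded 16 h at 37C, treated with compounds, infected with luciferase-reporter HCMV at MOI 1 PFU/cell; luciferase read at 72 h post infection, normalized to buffer-only and Salinomycin controls.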
HCV inhibitor: qHTS Assay for Inhibitors of Hepatitis C Virus (HCV); Huh7.5.1 HCVcc-Cre infection, luciferase reporter, 44 h; Potency, µM (titrated, usually from 41.8 µM), inactives show at the highest dose activity change, negative = inhibition, usual class: inhibitors; 3.4% of 340,000 active; also: potency is read from the fitted curve at half-maximal effect; % is scaled to controls: 0 for no effect and ±100 for the full control effect
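HCVcc-Cre virus at an moi near 0.5 was added right after compound to cells cultured 4 h from seeding (1,000 cells/well). Luciferase activity was determined 44 h later, 15 min after substrate addition at RT.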
HCV inh confirm: qHTS Assay for Inhibitors of Hepatitis C Virus (HCV): Confirmation Assay for Cherry-picked Compounds; AID 720575, 2013; HCVcc-Cre infectious virus cell assay, luciferase, inhibition; shares compounds with HCV inhibitor; Potency, µM (top dose mostly 41.8 µM), without a hit: top-dose activity, negative = inhibition, most hits filed as inhibitors; 78% of 640 active; also: potency is read from the fitted curve at half-maximal effect; nearly all actives have a fitted effect of over 80% in size
HCV host tox: qHTS Assay for Inhibitors of Hepatitis C Virus (HCV): Cytotoxicity Counterscreen for Cherry-picked Compounds; HCV host cell line cytotoxicity counterscreen; 22% of 640 active; Potency, µM (doses to about 41.8 µM), without a hit: at the highest dose activity change, negative = cytotoxicity, hits mostly inhibitors; shares compounds with HCV inhibitor;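 also: potency is read from the fitted curve at half-maximal effect; 44 h compound exposure; % is scaled to controls: 0 for no effect and ±100 for the full control effect; nearly all actives have a fitted effect of over 55% in size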
* = called active by the depositor; ? = inconclusive; . = not tested or not shown. Shown are actives, neighbours in structure and some others; about 15% of the full set was active somewhere. Unless noted, calls follow the shape of the dose curve; as a rule, active = well fitted curve in the direction sought with a large enough effect; inconclusive = small, poorly fitted or top-dose-only effect, or another doubt; inactive = no such curve, though single readings can be large; an effect the other way counts as inactive or inconclusive.

SMILES	SARS PLpro yeast	Pf growth 96h	Sm TGR inh	Pf growth 48h	HCMV inh	HCV inhibitor	HCV inh confirm	HCV host tox
O=C(COc1ccc(/C=N/NC(=O)c2cc3ccccc3o2)cc1Cl)Nc1ccccc1	-3%	7.4µM*	-30%	10µM*	.	5.6µM*	7µM*	7µM*
CC(C)c1cn(C2OC(COC(=O)c3ccccc3)C(OC(=O)c3ccccc3)C2OC(=O)c2ccccc2)c(=O)[nH]c1=O (configuration not stated)	.	.	.	.	48	.	.	.
CN1CCN(/N=C/c2ccc(Cl)c(Cl)c2)CC1	-26%	162%	-8%	134%	3	?	?	-18%
CCOc1cc(/C=C2\C(=N)N3N=C(S(=O)(=O)CC)SC3=NC2=O)ccc1OC(=O)c1ccco1	1%	-8%	-24%	-17%	18	14%	.	.
O=C(c1cccc(C(F)(F)F)c1)N1CCOC12CCN(c1ncc(C(F)(F)F)cc1Cl)CC2	.	?	3%	?	?	?	.	.
CCOC(=O)C1(CCc2ccccc2)CCN(Cc2csc(C(C)=O)c2)CC1	-1%	?	18%	?	?	6.3µM*	14µM*	?
O=C(Nc1ccc(F)cc1F)N1CCCN(c2ccc(C(F)(F)F)cn2)CC1	-5%	7%	-1%	2%	-37	5µM*	5.6µM*	7.9µM*
COC1C(O)C(C)OC(OC2CCC3(C)C(CCC4C3C(O)CC3(C)C(C5=CC(=O)OC5)CCC43O)C2)C1O (configuration not stated)	.	.	.	.	-99*	1.6µM*	1.1µM*	?
O=C1OCCN1C(=O)[C@H]1[C@H](c2ccc([N+](=O)[O-])cc2)C(c2ccc(F)cc2)=NN1c1ccc(Br)cc1	18%	.	.	.	15	-56%	?	26%
Cc1ccc(C)c(N2CCN(C(=S)Nc3ccc4nc(N5CCOCC5)cc(C)c4c3)CC2)c1	1%	6%	0%	?	-22	?	.	.
CC(NC(=O)c1ccco1)C(=O)N1CCN(c2cccc(C(F)(F)F)c2)CC1 (configuration not stated)	-3%	?	-20%	?	?	8%	.	.
COc1ccc(Cl)cc1NC(=O)c1ccoc1C	-19%	.	-9%	4%	26	5.6µM*	14µM*	8%
CC(C)=CCC/C(C)=C/CNC(=O)C[C@H]1C[C@H](C(=O)N2CCCCC2)[C@@]2(C)c3[nH]c4cc(CCC(=O)N(C)C)ccc4c3CCN2C1=O	-18%	.	.	.	.	7.9µM*	25µM*	?
Cc1ccc(C(=O)CCNc2ccc(F)c(Cl)c2)o1	-5%	44%	?	5%	61	3.2µM*	2.8µM*	-22%
O=C(Nc1ccc(NC(=O)c2cccs2)cc1)c1cccs1	0%	13%	9%	59%	11	9%	.	.
CC[n+]1c(/C=C2\Sc3ccccc3N2C)ccc2cccc(C)c21	-5%	10%	.	?	-101*	2.8µM*	2.5µM*	2.5µM*
Cc1ccc(C(=O)c2c3ccc([N+](=O)[O-])cc3[n+]([O-])n2CCCN)cc1	-3%	?	35µM*	-94%	-2	7.9µM*	7µM*	51%
CS(=O)(=O)N(CC(=O)Nc1cccc([N+](=O)[O-])c1)c1ccccc1	1%	26%	.	16%	-5	-6%	.	.
CC1(C)CC(Cc2ccc(C(F)(F)F)cn2)N(C(=O)OC(C)(C)C)C1 (configuration not stated)	.	.	.	.	22	.	.	.
COc1ccccc1NC(=O)c1ccc(NC(=O)COC(=O)c2ccc(O)cc2)cc1	-9%	-22%	-3%	?	-3	?	?	?
CNC(=S)Nc1ccc(N2CCN(c3ccc(C(F)(F)F)cn3)CC2)nc1	-1%	6%	-24%	?	?	2.5µM*	5µM*	?
CCOc1ccccc1NC(=O)/C=C/c1ccccc1[N+](=O)[O-]	14%	?	-9%	54%	8	?	?	27%
COc1cccc(CNS(=O)(=O)c2ccccc2Br)c1OC	.	.	.	.	11	-29%	.	.
CCCn1c2ccccc2c2cnn(CC(=O)NCCc3cc(OC)ccc3OC)c(=O)c21	.	.	-2%	.	11	.	.	.
COCCNC(=O)C1(C)CCCN(Cc2csc3ccccc23)C1 (configuration not stated)	.	.	.	.	-2	.	.	.
SMILES	SARS PLpro yeast	Pf growth 96h	Sm TGR inh	Pf growth 48h	HCMV inh	HCV inhibitor	HCV inh confirm	HCV host tox
CC(C)CCNC(=O)C(c1ccco1)N(Cc1ccccc1)C(=O)c1snc(C(N)=O)c1N (configuration not stated)	1%	.	-28%	?	-20	.	.	.
Nc1ccc(S(=O)(=O)c2ccccc2)nc1	2%	7%	2%	17%	-4	3%	.	.
COC(=O)c1ccc(NC(=O)c2cc3cc4ccc(OC)c(Cl)c4nc3s2)cc1	.	.	4%	.	36	.	.	.
CC(=O)N1CCN(Cc2nc3cc(NC(=O)c4ccc(Cl)cc4)ccc3n2C)CC1	-4%	-23%	0%	.	-80*	3.5µM*	14µM*	22µM*
COc1ccc(NC(=O)C2CC2(Cl)Cl)cc1S(=O)(=O)N1CCCCC1 (configuration not stated)	.	.	.	.	-39	.	.	.
COc1ccc(C(=O)NC2CCCc3c2cnn3-c2ccccc2F)cc1OC (configuration not stated)	-3%	?	2%	2%	?	4.5µM*	7µM*	?
CC(=O)Nc1ccc(-c2csc(N/N=C(/C)c3ccccc3)n2)cc1	1%	?	-21%	?	-10	1.3µM*	6.3µM*	-22%
Brc1ccc(-n2cnc(-c3ccccc3)c2)cc1	-2%	425%	-17%	181%	105	?	.	.
COc1ccc(NC(=S)N2CCCC(c3nc4ccc(C)cc4[nH]3)C2)cc1 (configuration not stated)	11%	?	2%	-3%	-5	5µM*	0.035µM*	10%
